# ALDH1A1 inh – blocks purified human ALDH1A1 activity; P00352; Purified ALDH1A1, NADH fluorescence, propionaldehyde substrate; Potency, µM (top dose mostly 75.3 µM), for inactives: at the highest dose activity, negative = inhibition, usual class: inhibitors; 7.3% of 220,000 active; AID 1030;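 further: potency means the concentration at half of the fitted maximal effect; plate controls were no enzyme wells and a reference inhibitor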
# PNC assembly inh – inhibitors of perinucleolar compartment assembly. PC3M PTB-GFP, PNC prevalence imaging, 16 h; stronger effect = lower value. activity change (PNC), negative = inhibition, % at 10 µM. 3.1% of 140,000 active;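 active means readout at or below -70, meaning at least 70% loss of cells showing the perinucleolar compartment, a nuclear body marking cancer cells; inconclusive means readout between -30 and a set limit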;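 further: plate controls were DMSO wells for no effect and camptothecin positive control wells for full effect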
#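 Read-out is percentage of cells bearing a perinucleolar compartment, from automated 20x imaging of fixed, Hoechst-stained PC3M PTB-GFP cells. Cells were seeded 4 h, then exposed 16 h to compound (23 nl of library stock) in duplicate plates.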
# HPGD inh – HPGD (human) dehydrogenase inhibition; P15428; 4.3% of 150,000 active; Potency, µM, for the others: at the highest dose activity change, negative = inhibition, most hits filed as inhibitors; purified HPGD, NADH fluorescence kinetic, PGE2 substrate; AID 894; further: potency means the concentration at half of the fitted maximal effect
# Target sequence (P15428 whole entry, looked up): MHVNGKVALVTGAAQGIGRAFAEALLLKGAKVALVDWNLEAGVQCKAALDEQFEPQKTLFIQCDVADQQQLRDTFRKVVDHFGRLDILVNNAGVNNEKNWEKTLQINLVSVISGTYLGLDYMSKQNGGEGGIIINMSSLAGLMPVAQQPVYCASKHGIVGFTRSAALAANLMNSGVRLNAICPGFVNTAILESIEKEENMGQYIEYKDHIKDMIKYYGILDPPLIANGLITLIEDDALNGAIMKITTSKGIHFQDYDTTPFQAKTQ
#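 NADH formation kinetics: reaction with 30 uM PGE2 and 1 mM NAD+ (final), 20 nM enzyme, Tris-HCl pH 8 with Tween 20, after 15 min compound preincubation at room temperature. Fluorescence change, last versus first of five reads.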
# The depositor's hits bear a star; u = inconclusive; x = no result shown; [ ] = dose if it differs, or a comment. Compounds with a hit are over-represented: about 11% of the library has one in this group of screens. Unless noted, the call rests on the fitted dose curve; in most records, active means well fitted inhibition curve with a large enough effect (not every such curve was filed as active); inconclusive means small, poorly fitted or top-dose-only effect, or another doubt; inactive means no such curve, though single readings can be large or run the other way. Unless noted, on the % scale 0 is the no-effect control and ±100 the full control effect.
SMILES,ALDH1A1 inh,PNC assembly inh,HPGD inh
CCCCn1c(C(C)NC(=O)CC)nc2ccccc21 (configuration not stated),-4%,u,-6%
C#CCN1C(=O)C(O)(CC(=O)c2cccc(OC)c2)c2ccccc21 (configuration not stated),1.6µM*,u,-10%
CCN1C(=O)[C@H]2[C@H]3[C@H](O)[C@H](O)C/C(=N/O[C@@H](C)c4cn([C@H]5COC[C@H]5O)nn4)[C@@H]3CC[C@@H]2C1=O,4%[13.5 µM],x,x
CCCCCCC1CCC(C(=O)N2CCOCC2)CC1 (configuration not stated),-4%,x,x
Cc1ccc2nc(SCC(=O)N3c4ccccc4CC3C)c(C)cc2c1 (configuration not stated),25µM*,-7,-28%
NNC(=O)[C@H]1C[C@@H]1c1ccccc1,-3%,43,-8%
O=C(CSc1nc2ccccc2o1)N1CCCC1,-2%,-27,25µM*
CCCN1Cc2cccc(C(=O)Nc3ccc4c(c3)OCCO4)c2C1=O,-12%,-106*,-9%
CC(=O)Oc1cccc(N2C(=O)C3CC=CCC3C2=O)c1 (configuration not stated),4%,u,-3%
CCCC(O)(CCN1CCOCC1)c1ccc(Br)cc1 (configuration not stated),5µM*,4,-8%
COCCN(C(=O)COc1ccc(Cl)cc1)c1nnc(-c2cccnc2)s1,1%,-100*,-15%
O=C(c1cc(-c2cccs2)on1)N1CCc2ccccc2C1,-4%,179,13µM*
Cc1onc(-c2ccccc2Cl)c1C(=O)Nc1sc2c(c1C#N)CCC2,u,-4,u
COc1ccc(CCN(Cc2ccccn2)C(=S)Nc2ccccc2C)cc1OC,20µM*,x,x
N=c1sccn1CC(=O)Nc1ccc(Cl)cc1[N+](=O)[O-],28µM*,x,x
Cc1ccc(C)c(NC(=O)CSc2nnc(C)c(=O)n2N)c1,9%,6,-5%
Cc1ccc(NC(=O)CSC(N)=O)cc1Cl,3.5µM*,0,-13%
Cc1cc(C)c(S(=O)(=O)/N=C2/C=C(SCC(=O)O)C(=O)c3ccccc32)cc1C,7.1µM*,x,x
O=C(CSc1nc2nc3c(cc2c(=O)n1-c1ccccc1)CCCC3)Nc1cccc2ccccc12,7.9µM*,18,-10%
O=C(Oc1ccccc1)N1CCC2(CCCN(c3ccccn3)C2)CC1,u,x,-25%
COC(=O)NC(/C(C(=O)OC)=C(\C)NCc1ccccc1)c1cccc(F)c1 (configuration not stated),-21%[13.5 µM],x,x
Nc1nc(SCC(=O)Nc2ccc(Cl)c(S(=O)(=O)N3CCOCC3)c2)n[nH]1,9%,x,x
COc1ccc(-c2nnn(CC(=O)NCc3cccs3)n2)cc1OC,u,0,u
O=C(CSc1nc(-c2ccccc2)cs1)NCc1ccco1,25µM*,u,28µM*
C[C@@H]1C(=O)O[C@H]2[C@@H](O)[C@@]34[C@H]5CC(C(C)(C)C)[C@]36[C@@H](OC(=O)[C@@H]6O)O[C@@]4(C(=O)O5)[C@@]12O (some centres not stated),9%,x,0%
SMILES,ALDH1A1 inh,PNC assembly inh,HPGD inh
O=C(CSc1nnc2scc(-c3ccccc3)n12)N1CCN(Cc2ccccc2)CC1,-11%,9,-9%
CCc1nc(N2CCN(C(=O)c3ccco3)CC2)c2c3c(sc2n1)CCCC3,u,-23,-14%
COCC(=O)N1CCC2(CC1)CN(Cc1ccccc1OC)C2,-1%,x,-11%
O=C(NNC(=S)Nc1ccc(Cl)cc1)c1cccs1,11µM*,x,x
CCC1CCCCN1CC(=O)c1c(C)[nH]c2ccccc12 (configuration not stated),-15%,23,-12%
Cc1n[nH]c(=S)n1/N=C/c1ccccc1OCc1ccc(Cl)cc1Cl,3%,u,-7%
Cc1cc2nccc(-c3cccnc3)n2n1,-1%,x,x
COCC(C)NC(C(=O)Nc1cccc(C(C)=O)c1)c1ccccc1 (configuration not stated),14µM*,x,x
CC(NC(=O)c1ccccc1)c1ccc(Br)cc1 (configuration not stated),1%,x,x
CCC1=C(C[C@H]2NCCc3ccccc32)C[C@@H]2c3cc(OC)c(OC)cc3CCN2C1,12%[13.5 µM],x,-9%
CC1CCN(C(=O)CSc2nnc(Cc3cccn3C)n2CCc2ccccc2)CC1,u,-95*,-10%
COC(=O)c1ccc(C(=O)NCCCCO)cc1,8%,x,x
COc1ccc(N2C(=O)CSC2c2cccc(OC)c2OC)cc1 (configuration not stated),-4%,21,-2%
COc1cccc(CS(=O)(=O)c2nnnn2-c2ccccc2)c1,1µM*,x,-15%
O=C1CCC[C@@H](C(C(=O)OCc2ccccc2)C(=O)OCc2ccccc2)C1,-23%[13.5 µM],x,x
Cc1cc(C)n2nc(SCCCC(=O)c3ccccc3)nc2n1,2%,x,x
Cc1cc(NC(=O)CSc2nncn2-c2ccccc2)no1,0%,x,x
CC1CN(C(=O)COC(=O)c2c(Cl)cccc2Cl)CC(C)O1 (configuration not stated),-1%,x,x
O=C(CN1CCCC1)Nc1ccccc1C(=O)c1ccccc1,14%,x,x
C/C(=N\Nc1ccc([N+](=O)[O-])cc1)c1cc2ccccc2o1,4%,x,x
COc1ccc(NC(=O)CSc2ccccn2)cc1OC,-6%,10,-17%
Cc1ccc(Cl)cc1NC1=C/C(=N\S(=O)(=O)c2cccs2)c2ccccc2C1=O,u,-3,-16%
CCCc1cc(=O)[nH]c(SCc2cc(C(=O)OC)c(C)o2)n1,-10%,5,16µM*
CCOC(=O)c1c(C)n(C)c2ccc(OC(=O)c3ccc(N4C(=O)CCC4=O)cc3)cc12,-11%,-3,-6%
Oc1ccc(C(=S)N2CCN(c3cccc(Cl)c3)CC2)cc1,7.9µM*,x,x
SMILES,ALDH1A1 inh,PNC assembly inh,HPGD inh
Cc1ccc([N+](=O)[O-])cc1NC(=O)CCCOc1ccccc1,-2%,110,-2%
CC(=O)Nc1ccc(NC(=O)CN(c2cc(Cl)ccc2Cl)S(C)(=O)=O)cc1,5%,x,x
Cc1ccc(O)c(NC(=S)NC(=O)CC(C)C)c1,-4%,18,-9%
Cc1ccc(S(=O)(=O)N[C@H]2COC(=O)CC=C[C@@H](C)[C@H]3C=C[C@H](O)[C@@H](COC(=O)CC=C[C@H]2C)O3)cc1,5%[13.5 µM],x,x
O=C(c1cnccn1)N1CCC2(CC1)CN(c1cccc(-c3ccccc3)c1)C2,-7%,x,-17%
NC(=O)c1ccc(NC(=O)COC(=O)CCC(=O)c2ccc(Cl)cc2)cc1,2%,x,x
COc1ccc(C(=O)N2CCC3(CC2)CN(C(=O)NC(C)C)C3)cc1,7%,x,-2%
CN(C)S(=O)(=O)c1ccc(C(=O)Nc2ccc(S(=O)(=O)NC3=NCCCCC3)cc2)cc1,u,19,-31%
COC(=O)c1ccccc1NC(=O)CSc1nc(-c2ccco2)cc(C(F)(F)F)n1,4%,-82*,-20%
C/C(=C\C(=O)O)C(=O)Nc1nccs1,3%,u,-10%
Cn1nnnc1SCC1=C(C(=O)O)N2C(=O)[C@@H](NC(=O)[C@H](O)c3ccccc3)[C@H]2SC1,u,-19,-16%
Cc1nnc(SC(C)C(=O)Nc2ncc(Cl)cc2Cl)n1Cc1ccccc1 (configuration not stated),-5%,-4,-10%
N#Cc1cc2ccccc2nc1SCC(=O)Nc1ccc(S(=O)(=O)N2CCCC2)cc1,10µM*,12,-13%
CCOC(=O)C1=NN(C(C)=O)C2(CC(=O)N(c3cc(C)cc(C)c3)C2=O)C1 (configuration not stated),7%,16,-6%
CCN(CC)S(=O)(=O)c1cc(C(=O)NCCN2CCOCC2)ccc1Cl,0%,x,x
CC(NC(=O)c1ccc(Br)cc1)c1ccccc1 (configuration not stated),11µM*,15,-6%
COc1ccccc1N1C(=O)C2C(c3ccccc3F)NN(C(=O)c3ccc(C)cc3)C2C1=O (configuration not stated),8%,37,u
Cc1ccc(S(=O)(=O)N2CCN(C(=O)C3CCN(C(=O)c4ccccc4C)CC3)CC2)cc1C,2%,x,x
Cc1ccccc1OCC(=O)N/N=C1\SCC(=O)N1Cc1ccccc1,10%,-12,-19%
COCc1cccc(N2C(=O)CC(C3C=C(C)C4C(=O)N(c5cccc(COC)c5)C(=O)C4C3)C2=O)c1 (configuration not stated),-8%,x,x

# Assay outcomes deposited in PubChem BioAssay by National Center for Advancing Translational Sciences (NCATS).
